Tested on: Caenorhabditis elegans L1 (N2)
Assay: survival and reproduction score of C. elegans L1 (0: 0-10 living worms, 1: 11-20, 2: 21-50, 3: >50, 4: overgrown) (score 0-4); higher = more worms, less nematicidal, active = 1 or less; extreme values may be limits of the assay
Settings: 60 µM; 6 days; temperature: 20 °C
Procedure: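 DODA library (846 commercial 1,3,4- and 1,2,4-oxadiazole compounds plus commercial nematicide controls) screened at a single dose of 60 µM (0.6% DMSO) in 96-well plates, two biological replicates. Read-outs: C. elegans N2 L1 survival/reproduction score at day 6, 20 °C (0: 0-10 worms, 1: 11-20, 2: 21-50, 3: >50, 4: overgrown/starved). C. elegans daf-2 dauer, D. dipsaci and M. hapla J2 mobility at day 5, 20 °C, and P. penetrans mobility at day 5, 20 °C, each relative to DMSO controls. M. hapla egg hatching at day 12, 25 °C, relative to the mean of 8 DMSO wells on the same plate.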

Structure (SMILES)	survival and reproduction score
c1ccc2c(OCc3nc(-c4ccncc4)no3)cccc2c1	4 (inactive)
COc1ccccc1OCc1nc(-c2ccc(Cl)cc2)no1	4 (inactive)
Cc1ccc(-c2noc(-c3ccccc3C)n2)cc1	0 (active)
Cc1cc(Cl)ccc1OCc1nc(-c2ccccc2)no1	4 (inactive)
CCc1ccc(OCc2nc(-c3cccnc3)no2)cc1	4 (inactive)
Cc1ccc(-c2noc(COc3ccccc3Cl)n2)cc1	4 (inactive)
Cc1ccc(-c2noc(-c3ccccc3C(=O)N3CCC(C)CC3)n2)cc1	4 (inactive)
CCc1ccc(C(=O)Nc2ccccc2-c2nc(-c3ccncc3)no2)cc1	4 (inactive)
c1ccc(-c2noc(C3COc4ccccc4O3)n2)cc1 (stereo not given)	0 (active)
Clc1ccccc1-c1noc(COc2ccc(Br)cc2)n1	4 (inactive)
COc1ccc(-c2nnc(SCC(=O)Nc3ccc(Br)cc3C)o2)cc1	4 (inactive)
COc1ccc(-c2nc(C3CCCCC3)no2)cc1	4 (inactive)
O=C(Nc1ccccc1-c1nc(-c2cccnc2)no1)c1cccc(Cl)c1	4 (inactive)
c1cncc(-c2noc(-c3cccc4ccccc34)n2)c1	4 (inactive)
c1ccc(OCc2nc(-c3cccs3)no2)cc1	0 (active)
Brc1ccc(-c2noc(CSc3ccccc3)n2)cc1	0 (active)
COc1cccc(CSc2nnc(-c3ccco3)n2C)c1	2 (inactive)
O=C(Nc1ccc(-c2noc(COc3ccccc3Cl)n2)cc1)c1ccccn1	4 (inactive)
COc1nc2ccc(C)cc2cc1-c1noc(-c2ccncc2)n1	4 (inactive)
c1ccc(CSc2nnc(-c3ccccc3)o2)cc1	0 (active)

Structure (SMILES)	survival and reproduction score
CC(Sc1nnc(-c2ccccc2)o1)C(=O)Nc1nccs1 (stereo not given)	4 (inactive)
Clc1ccc(-c2noc(COc3ccc4c(c3)OCO4)n2)cc1	4 (inactive)
Cc1cc(OCc2nc(-c3ccccc3)no2)cc(C)c1Cl	4 (inactive)
COc1ccc(-c2nnc(SCC(=O)c3ccc(C)o3)o2)cc1	2 (inactive)
O=C(CSc1nnc(-c2ccccc2)o1)NC1CC2CCC1C2 (stereo not given)	4 (inactive)
Cc1ccccc1OCc1nc(-c2ccc(F)cc2)no1	4 (inactive)
Clc1ccc(-c2nc(C3CCCCC3)no2)cc1	4 (inactive)
Clc1ccc(OCc2nc(-c3ccc4c(c3)OCO4)no2)cc1	4 (inactive)
Cc1ccc(-c2noc(CSc3nc4ccccc4[nH]3)n2)cc1	4 (inactive)
COc1nc(C)ccc1-c1noc(-c2ccc(C)cc2)n1	4 (inactive)
Cc1cc(OCc2nc(-c3ccccc3)no2)ccc1Br	4 (inactive)
Clc1ccc(OCc2nc(-c3ccccn3)no2)c(Br)c1	4 (inactive)
Cn1c(SCc2nc(-c3ccc(Br)cc3)no2)nnc1-c1ccco1	4 (inactive)
Cc1ccc(OCc2nc(-c3ccncc3)no2)c(Br)c1	3.5 (inactive)
O=C(CSc1nnc(-c2cccc(Br)c2)o1)Nc1ccccn1	4 (inactive)
Cc1cccc(-c2noc(-c3ccc(C)c(Cl)c3)n2)c1	4 (inactive)
COc1ccccc1-c1nc(-c2ccccc2Cl)no1	4 (inactive)
CCOc1ccc(-c2nc(-c3ccc(Cl)cc3)no2)cc1	3 (inactive)
Cc1cc(OCc2nc(-c3ccccn3)no2)c(C)cc1Br	4 (inactive)
O=C(CSc1nnc(-c2ccc(Br)cc2)o1)N1CCCCCC1	4 (inactive)

From the supplement of paper PMC11219838
